The source of these data is PubChem BioAssay (Tox21).

Assay [1] can be described thus: qHTS assay to identify aromatase inhibitors - cell viability counter screen (AID 743084;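 also: cells stimulated with testosterone during compound exposure; nearly all actives have a fitted effect of over 55% in size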). (In qHTS, concentration-response curves come from the screen itself.)
For assay [2], the target named is Aryl hydrocarbon receptor (Homo sapiens) (UniProt P35869). Put plainly: qHTS assay to identify small molecule that activate the aryl hydrocarbon receptor (AhR) signaling pathway (AID 743085). Also: nearly all actives have a fitted effect of over 15% in size. Also: potency is read from the fitted curve at half-maximal effect.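 As to activation: HG2L7.5c1 human HepG2 liver cells with stably integrated DRE-driven firefly reporter; series mostly up to about 70 µM.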 The procedure, abridged:
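Steps: seed HepG2-AhR-luc cells; allow 5 h at 37C; pin-transfer test compound or vehicle; incubate 24 h at 37C; add viability dye (30 min, 37C) and read fluorescence; add luciferase substrate (30 min, RT) and read luminescence.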

A short description of assay [3]: qHTS assay to identify small molecule that activate the aryl hydrocarbon receptor (AhR) signaling pathway - cell viability counter screen (AID 743086).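 Also: HepG2 liver cells carrying the AhR DRE luciferase reporter; series mostly up to about 70 µM; nearly all actives have a fitted effect of over 45% in size.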 The procedure, abridged: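 HepG2-AhR-luc (HG2L7.5c1) cells, 4000/well, were preincubated 5 h at 37C, exposed to compound in qHTS format for 24 hr at 37C, then given CellTiter-Fluor for 30 min; viability was read as fluorescence in the reporter wells.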

Assay [4] deals with Peroxisome proliferator-activated receptor gamma (Homo sapiens) (UniProt P37231). Briefly: qHTS assay to identify small molecule agonists of the peroxisome proliferator-activated receptor gamma (PPARg) signaling pathway (AID 743094; active = well fitted activation curve with a large enough effect in the signal ratio in the repeat runs, not every such curve was filed as active; the % refers to the signal ratio). The procedure, abridged: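 Agonism was assessed in a beta-lactamase reporter system, HEK293H cells with a stably integrated UAS-bla construct under PPARg control; the 17 h treatment at 37C preceded a 1 h room-temperature FRET substrate read.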
Peroxisome proliferator-activated receptor gamma (Homo sapiens), sequence (P37231 whole entry, looked up): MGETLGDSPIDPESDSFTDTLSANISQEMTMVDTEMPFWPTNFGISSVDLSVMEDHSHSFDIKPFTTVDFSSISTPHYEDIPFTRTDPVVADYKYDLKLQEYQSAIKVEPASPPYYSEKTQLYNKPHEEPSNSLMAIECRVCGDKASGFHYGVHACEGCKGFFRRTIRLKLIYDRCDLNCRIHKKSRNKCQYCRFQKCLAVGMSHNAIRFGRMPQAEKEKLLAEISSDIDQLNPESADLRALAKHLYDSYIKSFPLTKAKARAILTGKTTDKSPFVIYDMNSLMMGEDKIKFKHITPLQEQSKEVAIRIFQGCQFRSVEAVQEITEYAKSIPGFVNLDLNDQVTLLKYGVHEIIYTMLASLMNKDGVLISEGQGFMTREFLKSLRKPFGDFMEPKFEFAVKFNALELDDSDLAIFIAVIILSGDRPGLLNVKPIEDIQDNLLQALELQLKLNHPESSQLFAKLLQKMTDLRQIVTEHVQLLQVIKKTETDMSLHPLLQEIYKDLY

Assay [5] in a line: qHTS assay to identify small molecule antagonists of the peroxisome proliferator-activated receptor gamma (PPARg) signaling pathway - cell viability counter screen (AID 743194). Also: nearly all actives have a fitted effect of over 55% in size. The procedure, abridged: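 PPARg-UAS-bla HEK293H cells were plated, rested 5 h at 37 C, then treated with compounds plus rosiglitazone (50 nM final) for 17 h at 37 C; viability was then read by CellTiter-Glo luminescence after 30 min at room temperature.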

Assay [6] is described as follows: qHTS assay for small molecule agonists of the antioxidant response element (ARE) signaling pathway - cell viability counter screen (AID 743203; calls by dose curve; also: nearly all actives have a fitted effect of over 55% in size). The procedure, abridged: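 ATP content via CellTiter-Glo luminescence served as the viability measure. Cells: ARE-bla HepG2, 2,000 per well. Exposure: 16 hrs, 37C/5% CO2.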
A short description of assay [7]: qHTS assay for small molecule activators of the heat shock response signaling pathway - cell viability counter screen (AID 743209). Also: nearly all actives have a fitted effect of over 50% in size. The procedure, abridged:
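Compounds dissolved in DMSO were added to overnight-plated HSE-bla HeLa cells and left 5 h at 37 C. Cell viability was quantified by luminescence using CellTiter-Glo.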

A short description of assay [8]: qHTS assay to identify small molecule agonists of the peroxisome proliferator-activated receptor delta (PPARd) signaling pathway - cell viability counter screen (AID 743211). Also: nearly all actives have a fitted effect of over 55% in size. The procedure, abridged: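 Viability of GeneBLAzer PPARd UAS-bla HEK293H cells was assessed after 17 h compound incubation at 37C, using CellTiter-Glo reagent added after the reporter read and luminescence recorded 30 min later.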

Assay [9] has as its target Peroxisome proliferator-activated receptor delta (Homo sapiens) (UniProt Q03181). Briefly: qHTS assay to identify small molecule agonists of the peroxisome proliferator-activated receptor delta (PPARd) signaling pathway (AID 743212; calls by dose curve). The procedure, abridged:
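Beta-lactamase reporter read by fluorescence (LiveBLAzer B/G FRET, 2 h, room temperature). Test agents, in DMSO, incubated at 37 C with PPARd-bla HEK293H cells.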

Assay [10] in a line: qHTS assay to identify small molecule antagonists of the peroxisome proliferator-activated receptor delta (PPARd) signaling pathway - cell viability counter screen (AID 743213). Also: nearly all actives have a fitted effect of over 50% in size. The procedure, abridged:
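PPARd-bla HEK293H cells (3000/well) got compound plus 300 nM L165041 agonist for 17 h at 37 C. Viability in the same wells came from CellTiter-Glo luminescence after 30 min at room temperature.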

Assay [11] deals with Peroxisome proliferator-activated receptor delta (Homo sapiens) (UniProt Q03181). Put plainly: qHTS assay to identify small molecule antagonists of the peroxisome proliferator-activated receptor delta (PPARd) signaling pathway (AID 743215; active = well fitted inhibition curve with a large enough effect in the signal ratio in the repeat runs, not every such curve was filed as active; the % refers to the signal ratio;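 also: cells stimulated with agonist L165041 at 300 nM final during compound exposure; series mostly up to about 62 µM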). The procedure, abridged: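 Here, a reporter line (HEK293H, beta-lactamase under a UAS) measures PPARd signaling. Compounds are tested against agonist L165041 at 300 nM final concentration over 17 h at 37 C, with fluorescence read after substrate.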
Peroxisome proliferator-activated receptor delta (Homo sapiens), sequence (Q03181 whole entry, looked up): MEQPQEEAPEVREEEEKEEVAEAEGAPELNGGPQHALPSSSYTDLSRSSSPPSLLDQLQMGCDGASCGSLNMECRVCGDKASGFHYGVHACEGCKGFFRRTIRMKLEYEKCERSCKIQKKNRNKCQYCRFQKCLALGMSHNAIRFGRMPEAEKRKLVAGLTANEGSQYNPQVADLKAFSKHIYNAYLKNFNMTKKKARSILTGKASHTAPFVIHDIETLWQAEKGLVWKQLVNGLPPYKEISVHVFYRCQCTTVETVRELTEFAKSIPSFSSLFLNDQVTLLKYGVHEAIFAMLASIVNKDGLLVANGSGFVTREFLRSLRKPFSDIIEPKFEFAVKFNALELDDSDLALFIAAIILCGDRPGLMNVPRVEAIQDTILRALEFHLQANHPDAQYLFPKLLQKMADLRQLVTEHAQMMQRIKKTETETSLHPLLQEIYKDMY

A short description of assay [12]: qHTS assay to identify small molecule agonists of the farnesoid-X-receptor (FXR) signaling pathway - cell viability counter screen (AID 743218). Also: nearly all actives have a fitted effect of over 45% in size. The procedure, abridged: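 Quantitative HTS counter screen measuring ATP-based viability via CellTiter-Glo luminescence in HEK 293T cells carrying a UAS-driven beta-lactamase reporter, after 16 h compound exposure at 37 C.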

The target of assay [13] is Vitamin D3 receptor (Homo sapiens) (UniProt P11473). Put plainly: qHTS assay to identify small molecule agonists of the vitamin D receptor (VDR) signaling pathway (AID 743222; calls by dose curve). The procedure, abridged: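 Tox21 cell reporter format: VDR-bla line, 16 h compound exposure in 5% CO2 at 37C, then fluorescence intensity after 2 h with LiveBLAzer B/G FRET substrate.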
Vitamin D3 receptor (Homo sapiens), sequence (P11473 whole entry, looked up): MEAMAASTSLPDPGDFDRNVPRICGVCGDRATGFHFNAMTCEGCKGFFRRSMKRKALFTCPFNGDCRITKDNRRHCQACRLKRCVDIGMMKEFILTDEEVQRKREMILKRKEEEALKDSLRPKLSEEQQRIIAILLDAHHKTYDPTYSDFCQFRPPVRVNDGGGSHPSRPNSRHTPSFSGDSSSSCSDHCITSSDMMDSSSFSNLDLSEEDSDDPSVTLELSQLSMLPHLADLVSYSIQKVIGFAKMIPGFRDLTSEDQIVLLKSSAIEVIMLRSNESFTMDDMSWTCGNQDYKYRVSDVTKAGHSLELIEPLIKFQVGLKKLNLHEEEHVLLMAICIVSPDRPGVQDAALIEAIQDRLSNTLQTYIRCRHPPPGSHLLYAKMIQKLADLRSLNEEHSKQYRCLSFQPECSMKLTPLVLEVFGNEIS
The nature of assay [14]: qHTS assay for small molecule agonists of the antioxidant response element (ARE) signaling pathway (AID 743202; active = well fitted activation curve with a large enough effect in the signal ratio in the repeat runs, not every such curve was filed as active; the % refers to the signal ratio). The procedure, abridged:
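Following a 16 h, 37 C exposure of reporter HepG2 cells (ARE-driven beta-lactamase, 2,000 cells/well) to compounds, FRET substrate was applied for 2 h at room temperature and fluorescence intensity recorded.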

Assay [15] can be described thus: qHTS assay for small molecule activators of the heat shock response signaling pathway (AID 743210; active = well fitted activation curve with a large enough effect in the signal ratio in the repeat runs, with a control signal flat, not every such curve was filed as active; the % refers to the signal ratio; also: series mostly up to about 63 µM). The procedure, abridged: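 Heat shock element–beta-lactamase HeLa reporter cells; qHTS with compounds for 5 h at 37 C; detection by FRET substrate fluorescence after 2.5 h at RT.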
In assay [16] the target is Bile acid receptor (Homo sapiens) (UniProt Q96RI1). Put plainly: qHTS assay to identify small molecule agonists of the farnesoid-X-receptor (FXR) signaling pathway (AID 743220; active = well fitted activation curve with a large enough effect in the signal ratio in the repeat runs, not every such curve was filed as active; the % refers to the signal ratio). The procedure, abridged:
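FXR-UAS-bla HEK 293T cells carrying a UAS-driven beta-lactamase reporter were plated for 5 h at 37C/5% CO2, then exposed to DMSO-dissolved Tox21 10K compounds for 16 h at 37C. A LiveBLAzer B/G FRET substrate was loaded for 2 h at room temperature before fluorescence reading.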

Assay [17] is described as follows: qHTS assay to identify small molecule antagonists of the farnesoid-X-receptor (FXR) signaling pathway - cell viability counter screen (AID 743221; active = well fitted cell-killing curve with a large enough effect in the repeat runs, not every such curve was filed as active; also: nearly all actives have a fitted effect of over 50% in size). The procedure, abridged: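 Quantitative HTS of the Tox21 10K library run in parallel with the beta-lactamase reporter read. HEK 293T cells carrying a UAS-driven bla reporter got compound and 50 uM CDCA (final) for 16 h; ATP-based luminescence followed.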

Assay [18] concerns the target Vitamin D3 receptor (Homo sapiens) (UniProt P11473). Briefly: qHTS assay to identify small molecule antagonists of the vitamin D receptor (VDR) signaling pathway (AID 743223; active = well fitted inhibition curve with a large enough effect in the signal ratio in the repeat runs, not every such curve was filed as active; the % refers to the signal ratio). The procedure, abridged:
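Fluorescence from LiveBLAzer B/G FRET substrate, read after 2 h at room temperature, reflects beta-lactamase reporter activity in VDR-bla cells treated 16 h at 37C with compounds and agonist 1alpha,25-dihydroxyvitamin D3 (3 nM final).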

In assay [19] the target is Bile acid receptor (Homo sapiens) (UniProt Q96RI1). Briefly: qHTS assay to identify small molecule antagonists of the farnesoid-X-receptor (FXR) signaling pathway (AID 743217; active = well fitted inhibition curve with a large enough effect in the signal ratio in the repeat runs, not every such curve was filed as active; the % refers to the signal ratio; also: potency is read from the fitted curve at half-maximal effect). The procedure, abridged:
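Test compounds are pin-transferred onto FXR-bla HEK 293T cells, then chenodeoxycholic acid is added at 50 uM final. After 16 h at 37 °C, LiveBLAzer B/G substrate is applied for 2 h at room temperature and fluorescence read.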

Results filed as inconclusive are left out. Activity calls are given as the source filed them. Unless noted, calls follow the shape of the dose curve; as a rule, active = well fitted curve in the direction sought with a large enough effect in the repeat runs; inconclusive = weak or mixed curves; inactive = no such curve, though single readings can be large; an effect the other way counts as inactive or inconclusive.

Aryl hydrocarbon receptor (Homo sapiens), sequence (P35869 whole entry, looked up): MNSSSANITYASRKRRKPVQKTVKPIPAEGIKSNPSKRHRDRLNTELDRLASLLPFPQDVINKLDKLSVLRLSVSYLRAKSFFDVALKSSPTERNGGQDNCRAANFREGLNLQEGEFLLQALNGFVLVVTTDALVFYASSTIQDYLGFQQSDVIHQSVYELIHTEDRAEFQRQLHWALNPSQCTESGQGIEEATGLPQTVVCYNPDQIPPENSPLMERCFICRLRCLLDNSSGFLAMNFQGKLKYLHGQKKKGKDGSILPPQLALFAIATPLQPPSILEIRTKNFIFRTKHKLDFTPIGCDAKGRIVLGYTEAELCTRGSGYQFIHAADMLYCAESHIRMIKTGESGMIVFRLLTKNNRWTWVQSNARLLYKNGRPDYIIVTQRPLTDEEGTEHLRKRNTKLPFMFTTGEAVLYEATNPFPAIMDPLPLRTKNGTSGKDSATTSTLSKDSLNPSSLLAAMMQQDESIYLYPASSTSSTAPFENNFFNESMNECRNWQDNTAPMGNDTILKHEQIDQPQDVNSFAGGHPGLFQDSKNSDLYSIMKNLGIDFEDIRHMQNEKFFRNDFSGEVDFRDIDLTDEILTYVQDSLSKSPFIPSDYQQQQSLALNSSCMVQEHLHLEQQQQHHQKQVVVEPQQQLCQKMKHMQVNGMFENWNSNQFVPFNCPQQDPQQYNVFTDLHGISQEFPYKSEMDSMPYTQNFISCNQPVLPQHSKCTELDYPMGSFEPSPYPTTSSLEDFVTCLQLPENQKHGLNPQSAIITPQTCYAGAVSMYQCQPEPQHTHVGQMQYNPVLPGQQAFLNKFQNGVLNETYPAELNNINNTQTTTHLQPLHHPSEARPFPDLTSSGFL
Bile acid receptor (Homo sapiens), sequence (Q96RI1 whole entry, looked up): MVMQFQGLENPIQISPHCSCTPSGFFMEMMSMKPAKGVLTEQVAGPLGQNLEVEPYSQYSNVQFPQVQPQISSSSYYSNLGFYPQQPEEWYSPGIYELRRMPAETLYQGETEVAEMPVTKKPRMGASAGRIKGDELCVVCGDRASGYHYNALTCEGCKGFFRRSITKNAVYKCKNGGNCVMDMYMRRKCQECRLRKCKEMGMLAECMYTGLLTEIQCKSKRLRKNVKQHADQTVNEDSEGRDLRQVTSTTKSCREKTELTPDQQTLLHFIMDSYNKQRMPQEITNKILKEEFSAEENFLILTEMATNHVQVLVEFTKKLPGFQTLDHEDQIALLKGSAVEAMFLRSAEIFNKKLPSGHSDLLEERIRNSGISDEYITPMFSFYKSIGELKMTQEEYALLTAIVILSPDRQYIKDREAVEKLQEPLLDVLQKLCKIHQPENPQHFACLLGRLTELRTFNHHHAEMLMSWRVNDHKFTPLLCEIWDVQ

Take `CCCC(=O)OCCc1ccccc1`: the Potency entry in [1], in [2], in [3], in [4], in assay [5] and in [6] was “inactive” throughout. Further, the Potency entry in assay [7], in assay [8], in assay [9], in assay [10], in [11] and in assay [12] was “inactive” in each case. Further, in [13], the Potency result was “inactive”.

With `CC(=O)c1ccc(C(C)=O)cc1`, the Potency entry in assay [1], in assay [2], in assay [3], in assay [4], in [14] and in assay [6] was “inactive” each time. The Potency result in assay [7], in [15], in assay [8], in assay [9], in assay [11] and in [12] was “inactive” throughout. The Potency entry in assay [16] and in assay [13] was “inactive” in each case.

Take `Cc1cccc(C(=O)O)c1O`: the Potency entry in assay [1], in assay [2], in [3], in [4], in assay [5] and in [6] was “inactive” each time. The Potency entry in assay [8], in [9], in assay [10], in assay [11], in assay [12] and in [16] was “inactive” throughout. Also, the Potency entry in assay [17], in [13] and in assay [18] was “inactive” throughout.

On to `COC(=O)Nc1nc2ccc(C(=O)c3ccccc3)cc2[nH]1`, for which the Potency result in assay [1], in assay [3], in [4], in [5], in assay [7] and in [15] was “inactive” in each case. Further, the Potency result in assay [9], in assay [10], in assay [11], in assay [12], in assay [16] and in [17] was “inactive” in each case. The Potency entry in [13] is “inactive”. Moreover, the Potency in [2] is 4.52 µM (active); in assay [19] it was 1.06 µM (active).

As for `CCc1cccc(CC)c1NC(=O)CN(CC(=O)O)CC(=O)O`, the Potency result in assay [1], in [2], in assay [3], in assay [4], in assay [14] and in assay [6] was “inactive” each time. Further, the Potency entry in assay [7], in assay [8], in assay [9], in assay [10], in assay [11] and in [12] was “inactive” throughout. In addition, the Potency entry in assay [17], in assay [13] and in assay [18] was “inactive” in each case.

As for `Cc1c(C)c([N+](=O)[O-])c(C(C)(C)C)c([N+](=O)[O-])c1C`, the Potency entry in assay [1], in assay [2], in assay [3], in assay [4], in assay [14] and in assay [6] was “inactive” each time. Besides, the Potency entry in [9], in assay [11], in assay [12] and in assay [17] was “inactive” in each case.
